Test results published in PubChem BioAssay (NCATS).
Records with an inconclusive call do not appear. Active and inactive are the calls of the source. Unless noted, calls follow the shape of the dose curve; as a rule, active = well fitted curve in the direction sought with a large enough effect; inconclusive = small, poorly fitted or top-dose-only effect, or another doubt; inactive = no such curve, though single readings can be large; an effect the other way counts as inactive or inconclusive.

Legend:
[1] = biological target: Glucocorticoid receptor (Homo sapiens) (UniProt P04150); experiment: GR-GFP Redistribution (AID 450;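 active = compounds whose dose series gives a full or clear partial fitted curve of increased nuclear translocation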; also: potency is read from the fitted curve at half-maximal effect); settings: U2OS GR-GFP nuclear translocation, laser cytometry, 2 h
[2] = biological target: Glucocorticoid receptor (Homo sapiens) (UniProt P04150); experiment: GR-EFC Redistribution (AID 451; calls by dose curve; also: potency is read from the fitted curve at half-maximal effect); settings: CHO-K1 GR-EFC translocation, beta-gal luminescence, 2 h
In short: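 Translocation of GR-ED fusion to nuclear EA restores b-gal, read by luminescence after 1 h room-temperature detection. Engineered CHO-K1 biosensor cells, 1,000/well, exposed 2 h at 37 C to titrations up to 46 uM final.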

[3] = biological target: Mitogen-activated protein kinase 10 (Mus musculus) (UniProt Q61831); experiment: JNK3 AlphaScreen Assay (AID 530; active = well fitted curve in either direction with a large enough effect, not every such curve was filed as active;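 also: kinase came from lysate of stimulated human HepG2 cells; signal reports phosphorylation of biotinylated GST-cJun 1-79 at Ser73 with 10 µM ATP; % is scaled to controls: 0 for no effect and ±100 for the full control effect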); settings: JNK3 lysate, c-Jun phosphorylation; series mostly up to 57.1 µM
In short: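 Room-temperature AlphaScreen kinase assay; pre-activated HepG2 lysate as JNK3 source, biotin-GST-cJun(1-79) substrate, 10 uM ATP, compound 15 min preincubation.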

[4] = Cell Viability - N2a (AID 540); settings: N2a mouse neuroblastoma cell viability; at 92.2 µM (top of the series);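 also: plate controls were DMSO alone for no effect and tamoxifen control for full effect; nearly all actives have a fitted effect of over 45% in size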
In short: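 Mouse neuroblastoma N2a cells (1500/well) were preincubated 5 hr at 37 °C, then exposed to compounds for 40 hr at 37 °C in complete medium. Viability was read as intracellular ATP by CellTiter-Glo luminescence; AC50 from Hill fits.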

[5] = Cell Viability - NIH 3T3 (AID 541); settings: NIH 3T3 cell viability, qHTS; activity change, negative = cytotoxicity: at 92.2 µM (top of the series);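 also: plate controls were DMSO alone for no effect and tamoxifen positive control for full effect; nearly all actives have a fitted effect of over 25% in size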
In short: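 NIH 3T3 mouse embryo fibroblasts (1000 cells/well) were plated in complete medium and treated with compound for 40 hr at 37 °C. Viability was read as intracellular ATP by CellTiter-Glo luminescence; AC50 values came from Hill-equation fits of concentration-response data.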

[6] = Cell Viability - HUV-EC-C (AID 542); settings: HUV-EC-C endothelial cell viability, qHTS; series mostly up to 92.2 µM; also: % is scaled to controls: 0 for no effect and ±100 for the full control effect; nearly all actives have a fitted effect of over 35% in size
In short: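 HUV-EC-C normal human vascular endothelial cells, 1000 cells/well, pre-incubated 5 hr at 37 °C, then exposed to compounds for 40 hr at 37 °C in complete medium. Viability measured as intracellular ATP by CellTiter-Glo luminescence; AC50 from Hill fits.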

[7] = Cell Viability - H-4-II-E (AID 543); settings: H-4-II-E rat hepatoma viability; series mostly up to 92.2 µM; also: nearly all actives have a fitted effect of over 35% in size; also: potency is read from the fitted curve at half-maximal effect
In short: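 Rat hepatoma H-4-II-E cells (1500/well) were plated, incubated 5 hr at 37 °C, then exposed to compounds for 40 hr at 37 °C. Cellular ATP was read by CellTiter-Glo luminescence; AC50 came from Hill-equation fits of concentration-response data.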

[8] = Cell Viability - SH-SY5Y (AID 544); settings: SH-SY5Y neuroblastoma cell viability; series mostly up to 92.2 µM; also: nearly all actives have a fitted effect of over 55% in size; also: potency is read from the fitted curve at half-maximal effect
In short: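 Human neuroblastoma SH-SY5Y cells (1500/well) in complete medium were exposed to compounds for 40 hr at 37 °C; intracellular ATP was then quantified by CellTiter-Glo luminescence after 20 min at room temperature. AC50 came from Hill-equation concentration-response fits.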

[9] = Cell Viability - Renal Proximal Tubule (AID 545); settings: renal proximal tubule cells viability, primary cells of rat origin; at 91.7 µM (top of the series);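 also: 0% = DMSO only and -100% = 100 µM tamoxifen; nearly all actives have a fitted effect of over 40% in size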
In short: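 Cytotoxicity is scored as a concentration-dependent drop in cellular ATP in primary rat renal proximal tubule cells exposed for 40 hr. AC50 derives from Hill modelling.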

[10] = Cell Viability - Mesenchymal (AID 546); settings: mesenchymal cells viability, qHTS; series mostly up to 91.7 µM;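 also: cells exposed to compound for 40 hours before reading; 0% = DMSO only and -100% = 100 µM tamoxifen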
In short: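 AC50 values reflect the drop in intracellular ATP in a human kidney mesenchymal line derived from normal glomeruli. Treatment lasts 40 hr at 37 °C in complete medium, and the signal comes from CellTiter-Glo luminescence.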

Sequence of Glucocorticoid receptor (Homo sapiens) (P04150 whole entry, looked up, the tested form may be a part): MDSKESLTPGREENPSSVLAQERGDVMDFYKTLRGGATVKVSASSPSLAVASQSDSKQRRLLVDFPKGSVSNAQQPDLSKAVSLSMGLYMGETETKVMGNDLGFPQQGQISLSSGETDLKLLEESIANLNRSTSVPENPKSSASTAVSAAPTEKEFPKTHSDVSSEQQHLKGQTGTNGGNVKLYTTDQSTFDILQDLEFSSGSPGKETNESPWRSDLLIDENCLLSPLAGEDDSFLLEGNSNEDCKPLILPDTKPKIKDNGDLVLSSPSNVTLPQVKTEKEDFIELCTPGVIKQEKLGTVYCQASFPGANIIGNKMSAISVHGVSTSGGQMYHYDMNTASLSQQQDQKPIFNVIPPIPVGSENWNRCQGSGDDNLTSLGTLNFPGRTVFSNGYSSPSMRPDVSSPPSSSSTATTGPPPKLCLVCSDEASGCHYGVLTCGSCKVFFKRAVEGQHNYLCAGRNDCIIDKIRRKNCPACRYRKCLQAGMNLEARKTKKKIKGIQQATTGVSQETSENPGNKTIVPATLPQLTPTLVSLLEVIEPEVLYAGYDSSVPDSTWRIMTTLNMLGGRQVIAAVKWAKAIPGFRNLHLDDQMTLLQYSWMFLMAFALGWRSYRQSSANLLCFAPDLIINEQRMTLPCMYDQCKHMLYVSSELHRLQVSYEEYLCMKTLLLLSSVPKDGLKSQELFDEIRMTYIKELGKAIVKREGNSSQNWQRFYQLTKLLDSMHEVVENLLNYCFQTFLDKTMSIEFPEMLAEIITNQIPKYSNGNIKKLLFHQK

CCCCC(=O)O[C@H]1CC[C@H]2[C@@H]3CCc4cc(O)ccc4[C@H]3CC[C@]12C
inactive: Potency [1] > 20.6 µM

COc1ccc(C[C@H](C)NC[C@@H](O)c2ccc(O)c(NC=O)c2)cc1
inactive: Potency [1] > 46 µM | Potency [2] > 46 µM | outcome [3]

CNC(=O)c1c(I)c(C(=O)NCC(=O)Nc2c(I)c(C(=O)O)c(I)c(C(=O)NCCO)c2I)c(I)c(N(C)C(C)=O)c1I
inactive: outcome [3]

CN1CCc2c(c3ccccc3n2Cc2ccccc2)C1
inactive: outcome [3]

O=C(O)Cc1nn(Cc2ccc(Br)cc2F)c(=O)c2ccccc12
inactive: outcome [3]

N[C@@H](Cc1cc(I)c(Oc2ccc(O)c(I)c2)c(I)c1)C(=O)O
inactive: Potency [1] > 20.6 µM

O=C(O)CCC(=O)c1ccc(-c2ccccc2)cc1
inactive: Potency [1] > 20.6 µM | Potency [2] > 20.6 µM | outcome [3]

Cc1ncc[nH]1
inactive: outcome [3] | activity change, negative = cytotoxicity [4] -1.34% | activity change, negative = cytotoxicity [5] -6.23% | Potency [6] | Potency [7] | Potency [8] | activity change, negative = cytotoxicity [9] -3.28% | outcome [10]

CN1C(=O)OC(C)(C)C1=O
inactive: Potency [1] > 20.6 µM | Potency [2] > 20.6 µM | outcome [3]

C[C@H](CCC(=O)O)[C@H]1CC[C@H]2[C@@H]3[C@H](O)C[C@@H]4C[C@H](O)CC[C@]4(C)[C@H]3C[C@H](O)[C@]12C
inactive: outcome [3] | activity change, negative = cytotoxicity [4] -9.32% | activity change, negative = cytotoxicity [5] -13.2% | Potency [6] | Potency [7] | Potency [8] | activity change, negative = cytotoxicity [9] 5.01% | outcome [10]

O=C(O)c1ccc(OCCn2ccnc2)cc1
inactive: Potency [1] > 20.6 µM

OB(O)O
inactive: outcome [3] | activity change, negative = cytotoxicity [4] -10.8% | activity change, negative = cytotoxicity [5] -22.1% | Potency [6] | Potency [7] | Potency [8] | activity change, negative = cytotoxicity [9] -6.9% | outcome [10]

Cc1ncc(C[n+]2csc(CCO)c2C)c(N)n1
inactive: outcome [3]

COc1cc(S(C)=O)ccc1-c1nc2ncccc2[nH]1 (centres undefined)
inactive: Potency [1] > 20.6 µM | Potency [2] > 20.6 µM

CCSc1ccc2c(c1)N(CCCN1CCN(C)CC1)c1ccccc1S2
inactive: outcome [3]

Cn1nnnc1SCC1=C(C(=O)O)N2C(=O)[C@@H](NC(=O)[C@H](O)c3ccccc3)[C@H]2SC1
inactive: Potency [1] > 20.6 µM

CC(=O)[C@H]1CC[C@H]2[C@@H]3C=CC4=CC(=O)CC[C@@]4(C)[C@H]3CC[C@]12C
inactive: Potency [2] > 20.6 µM | outcome [3]

O=P(O)(O)OP(=O)(O)O
inactive: Potency [1] > 46 µM | Potency [2] > 9.22 µM | activity change, negative = inhibition [3] 0.801% [at 11.4 µM]

CCc1cn([C@H]2C[C@H](O)[C@@H](CO)O2)c(=O)[nH]c1=O
inactive: Potency [1] > 20.6 µM

O=C1NCCN1c1ncc([N+](=O)[O-])s1
inactive: Potency [1] > 20.6 µM | Potency [2] > 20.6 µM | outcome [3]

Nc1ccc(N=Nc2ccccc2)c(N)n1
inactive: Potency [1] > 20.6 µM | Potency [2] > 20.6 µM | activity change, negative = cytotoxicity [4] -30.4% | activity change, negative = cytotoxicity [9] -20%

O=C(O)Cc1cc(I)c(Oc2ccc(O)c(I)c2)c(I)c1
inactive: Potency [1] > 20.6 µM | Potency [2] > 20.6 µM | outcome [3]

CCCOc1cc(N)ccc1C(=O)OCCN(CC)CC
inactive: Potency [1] > 20.6 µM | Potency [2] > 20.6 µM | outcome [3]

Cc1cc(-c2ccc(N=Nc3ccc4c(S(=O)(=O)O)cc(S(=O)(=O)O)c(N)c4c3O)c(C)c2)ccc1N=Nc1ccc2c(S(=O)(=O)O)cc(S(=O)(=O)O)c(N)c2c1O
inactive: Potency [1] > 46 µM | Potency [2] > 46 µM

Cc1cccc(C)c1NC(=O)C1CCCCN1C (centres undefined)
inactive: Potency [1] > 20.6 µM

CC1(C)S[C@@H]2[C@H](NC(=O)C3(N)CCCCC3)C(=O)N2[C@H]1C(=O)O
inactive: Potency [1] > 20.6 µM | Potency [2] > 20.6 µM | outcome [3]

C[C@@](Cc1ccc(O)c(O)c1)(NN)C(=O)O
inactive: Potency [1] > 46 µM | Potency [2] > 46 µM

CC(=O)Oc1cc(C(F)(F)F)ccc1C(=O)O
inactive: Potency [1] > 20.6 µM | Potency [2] > 20.6 µM | outcome [3]

N[C@H](CC(=O)O)C(=O)O
inactive: Potency [1] > 46 µM | Potency [2] > 46 µM | outcome [3]

CC(=O)Oc1cccc2c1C(=O)c1c(OC(C)=O)cc(C(=O)O)cc1C2=O
inactive: Potency [1] > 20.6 µM

Cc1cc(C)c(NC(=O)C[C@H](CC(=O)O)c2cccc3ccccc23)c(C(=O)N2CCC3(CCCC3)CC2)c1
inactive: Potency [1] > 46 µM | Potency [2] > 46 µM | outcome [3]

CC(=O)N=c1sc(S(N)(=O)=O)nn1C
inactive: Potency [1] > 20.6 µM | Potency [2] > 20.6 µM | outcome [3]

CCOC(C)OCC
inactive: outcome [3] | activity change, negative = cytotoxicity [4] -0.722% | activity change, negative = cytotoxicity [5] -3.45% | Potency [6] | Potency [7] | Potency [8] | activity change, negative = cytotoxicity [9] -8.55% | outcome [10]

c1ccc2ccccc2c1
inactive: outcome [3] | activity change, negative = cytotoxicity [4] 6.48% | activity change, negative = cytotoxicity [5] 0.772% | Potency [6] | Potency [7] | Potency [8] | activity change, negative = cytotoxicity [9] 1.8% | outcome [10]

Cc1ccc(S(=O)(=O)O)cc1C
inactive: outcome [3] | activity change, negative = cytotoxicity [4] -7.07% | Potency [6] | Potency [7] | Potency [8] | activity change, negative = cytotoxicity [9] -15.2% | outcome [10]

CO/N=C(/C(=O)N[C@@H]1C(=O)N2C(C(=O)O)=C(COC(N)=O)CS[C@H]12)c1ccco1
inactive: outcome [3] | activity change, negative = cytotoxicity [4] 8.73% | activity change, negative = cytotoxicity [5] -7.55% | Potency [6] | Potency [7] | Potency [8] | activity change, negative = cytotoxicity [9] 4.36% | outcome [10]

C=C1C(CCl)(CCl)C2(Cl)C(Cl)C(Cl)C1(Cl)C2(Cl)Cl (centres undefined)
active: activity change, negative = cytotoxicity [4] -112% | activity change, negative = cytotoxicity [5] -80.2% | Potency [7] 50.1 µM | Potency [8] 31.6 µM | activity change, negative = cytotoxicity [9] -88.3%

COC(=O)c1ccccc1O
inactive: outcome [3] | activity change, negative = cytotoxicity [4] 0.567% | activity change, negative = cytotoxicity [5] 6.05% | Potency [6] | Potency [7] | Potency [8] | activity change, negative = cytotoxicity [9] -0.7% | outcome [10]

NCCN
inactive: outcome [3] | activity change, negative = cytotoxicity [4] 5.1% | activity change, negative = cytotoxicity [5] -4.12% | Potency [6] | Potency [7] | Potency [8] | activity change, negative = cytotoxicity [9] 7.8% | outcome [10]

CCCCC
inactive: outcome [3] | activity change, negative = cytotoxicity [4] 6.23% | activity change, negative = cytotoxicity [5] -10.6% | Potency [6] | Potency [7] | Potency [8] | activity change, negative = cytotoxicity [9] 5.08% | outcome [10]

CC/C=C\C/C=C\C/C=C\CCCCCCCC(=O)O
active: activity change, negative = cytotoxicity [5] -137%
inactive: outcome [3] | activity change, negative = cytotoxicity [4] -20.9% | Potency [6] | Potency [7] | activity change, negative = cytotoxicity [9] -15.2% | outcome [10]

O=P(O)(O)O
inactive: outcome [3] | activity change, negative = cytotoxicity [4] -12.4% | activity change, negative = cytotoxicity [5] -8.72% | Potency [6] | Potency [7] | Potency [8] | activity change, negative = cytotoxicity [9] -7.24% | outcome [10]
